Screens (PubChem)
Compounds with a hit are over-represented: about 9.3% of the library has one in this group of screens.
NPC1 prom act = qHTS Assay for NPC1 Promoter Activators; Huh7 NPC1 promoter luciferase reporter, 24 h; Potency, µM (titrated, usually from 9.22 µM), without a hit: at the highest dose activation, most hits filed as activators; hit rate 2.4% among 320,000; AID 485313, 2010; note: % of control where 0% means no effect; nearly all actives have a fitted effect of over 60% in size
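Huh7 reporter cells (NPC1 promoter driving luciferase) are dosed with compound for 24 h at 37 °C, 5% CO2; luciferase detection reagent is then added and luminescence measured after 10 min at ambient temperature.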
Rab9 promoter act = qHTS Assay for Rab9 Promoter Activators | Huh7 Rab9 promoter-luciferase reporter, luminescence, 24 h | Potency, µM (highest dose often 9.22 µM), without a hit: at the top dose activation, negative = inhibition, most hits filed as activators | hit rate 2.8% among 320,000; note: % of control where 0% means no effect; nearly all actives have a fitted effect of over 60% in size
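Using Huh7 cells stably transfected with Rab9 promoter–luciferase, compounds were incubated 24 h at 37 °C, 5% CO2; luciferase luminescence was read 10 min after reagent addition.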
ELG1 DNA repair = qHTS screen for small molecules that inhibit ELG1-dependent DNA repair in human embryonic kidney (HEK293T) cells expressing luciferase-tagged ELG1; HEK293T ELG1-luciferase reporter, luminescence, 16 h; DNA damage induced by 5-fluorouridine; Potency, µM (titrated, usually from 46.1 µM), without a hit: at the highest dose activity change, negative = inhibition, actives largely listed as inhibitors; hit rate 2.3% among 330,000; note: % is set by controls: 0 for no effect and ±100 for the full control effect; nearly all actives have a fitted effect of over 55% in size
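5-Fluorouridine DNA damage + compound/DMSO, 2,000 cells/well, 16 h, 37 °C/5% CO2. ONE-Glo, 30 min RT, luminescence. Readout = decrease in reporter signal.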
SMN2 splice up = qHTS Assay for Enhancers of SMN2 Splice Variant Expression. HEK293 SMN2-luciferase splicing reporter, luminescence, 30-36 h. Potency, µM (top dose mostly 46.1 µM), inactives show at the top dose activity change, positive = activation, hits mostly activators. hit rate 2.8% among 210,000. AID 1458, 2008; note: % of control where 0% means no effect; nearly all actives have a fitted effect of over 55% in size
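qHTS luciferase splicing reporter: luminescence rises when SMN2 exon 7 is included in transfected HEK293 cells. Compound exposure lasted 30-36 h at 37C, with 4.5 mM final sodium butyrate as control, followed by a ONE-Glo read.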
ELG1 genotox = qHTS screen for small molecules that induce genotoxicity in human embryonic kidney (HEK293T) cells expressing luciferase-tagged ELG1; HEK293T ELG1-luciferase reporter, luminescence, 16 h; Potency, µM (series often up to 46 µM), inactives show top-dose activity change, positive = activation, most hits filed as activators; hit rate 1.3% among 330,000; note: % of control where 0% means no effect; nearly all actives have a fitted effect of over 60% in size
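Screening used a luciferase reporter fused to human ELG1 in HEK293T cells. Luminescence was read on a CCD plate imager after 16 hr exposure and 30 min ONE-Glo incubation.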
FLuc counter = qHTS profiling assay for firefly luciferase inhibitor/activator using purifed enzyme and Km concentrations of substrates (counterscreen for miR-21 project) | Luciferin 4-monooxygenase (Photinus pyralis), P08659 | purified FLuc, Km substrates, luminescence inhibition | hit rate 6.9% among 360,000 | Potency, µM (highest dose often 57.5 µM), for the others: at the top dose activity change, negative = inhibition, actives largely listed as inhibitors | AID 588342, 2011;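 note: plate controls were vehicle for no effect and reference inhibitor for full effect; nearly all actives have a fitted effect of over 55% in size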
Target sequence (P08659 whole entry, looked up): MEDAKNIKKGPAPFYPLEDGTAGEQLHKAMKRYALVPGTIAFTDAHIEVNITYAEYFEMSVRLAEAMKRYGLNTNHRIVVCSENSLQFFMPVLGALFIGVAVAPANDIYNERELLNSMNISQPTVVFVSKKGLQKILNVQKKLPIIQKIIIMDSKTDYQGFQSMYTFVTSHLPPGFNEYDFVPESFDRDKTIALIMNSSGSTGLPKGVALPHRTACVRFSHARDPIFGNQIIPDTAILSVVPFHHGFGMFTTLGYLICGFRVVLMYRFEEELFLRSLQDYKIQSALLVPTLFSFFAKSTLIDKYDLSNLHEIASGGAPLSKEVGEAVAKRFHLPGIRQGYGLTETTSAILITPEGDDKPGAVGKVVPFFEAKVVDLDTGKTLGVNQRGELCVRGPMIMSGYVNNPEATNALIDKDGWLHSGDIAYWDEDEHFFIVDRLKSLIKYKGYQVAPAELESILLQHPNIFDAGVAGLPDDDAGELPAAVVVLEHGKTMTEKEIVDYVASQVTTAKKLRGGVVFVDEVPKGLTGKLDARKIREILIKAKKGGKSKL
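Biochemical qHTS of compounds, final roughly 60 µM downward over six points, against 10 nM purified firefly luciferase using Km concentrations of substrates (10 uM D-luciferin, 10 uM ATP) in Tris acetate pH 7.5 buffer; luminescence output.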
* marks the source's active call; other numbers are inactive results; [ ] = remark or other dose. Calls come from the whole dose curve; as a rule, active = well fitted curve in the direction sought with a large enough effect; inconclusive = small, poorly fitted or top-dose-only effect, or another doubt; inactive = no such curve, though single readings can be large; an effect the other way counts as inactive or inconclusive. Potency is the fitted concentration of half-maximal effect.

Results for CC(C)(O)C#Cc1ccc([C@@H]2C[C@H]3CN(c4ccccc4)C(=O)[C@]34CCCN24)s1 ?
NPC1 prom act: -37%; Rab9 promoter act: -32%; ELG1 DNA repair: -15%; SMN2 splice up: inconclusive; ELG1 genotox: -3%; FLuc counter: 3%

How did COCCn1c(=S)[nH]c2sc3c(c2c1=O)CCCC3 do in these assays?
NPC1 prom act: -1%; Rab9 promoter act: 3%; ELG1 DNA repair: inconclusive; ELG1 genotox: -8%; FLuc counter: -12%

Results for COc1ccc(-c2nnc(SCC(=O)c3cc(C)n(Cc4cccs4)c3C)o2)cc1 ?
NPC1 prom act: -1%; Rab9 promoter act: 3%; ELG1 DNA repair: 3%; SMN2 splice up: -13%; ELG1 genotox: 5%; FLuc counter: inconclusive

What do the screens show for `Cc1cccc(N2CCN(C(=O)c3ccncc3)CC2C)c1` (stereo unspecified)?
NPC1 prom act: -4%; Rab9 promoter act: 4%; ELG1 DNA repair: inconclusive; SMN2 splice up: 46%; ELG1 genotox: -5%; FLuc counter: -1%[2.3 µM]

How did COc1ccc(OCc2cccc(C(=O)NN)c2)cc1 do in these assays?
NPC1 prom act: 0.089µM*; Rab9 promoter act: 0.089µM*; ELG1 DNA repair: inconclusive; SMN2 splice up: 3.2µM*; ELG1 genotox: inconclusive; FLuc counter: 6µM*

What do the screens show for `O=C(CSc1nnc(NC(=O)c2ccccc2)s1)NCC1CCCO1` (stereo unspecified)?
NPC1 prom act: 3.5µM*; Rab9 promoter act: 2.8µM*; ELG1 DNA repair: inconclusive; ELG1 genotox: inconclusive; FLuc counter: 4.3µM*

How did CCCC(=O)Nc1ccc(NC(=O)c2ccccc2F)cn1 do in these assays?
NPC1 prom act: inconclusive; Rab9 promoter act: inconclusive; ELG1 DNA repair: inconclusive; ELG1 genotox: 8%; FLuc counter: inconclusive

Results for Cc1csc(NC(=O)CSc2nnc(-c3ccccc3)o2)n1 ?
NPC1 prom act: 3.2µM*; Rab9 promoter act: 2µM*; ELG1 DNA repair: inconclusive; SMN2 splice up: 11µM*; ELG1 genotox: 5µM*; FLuc counter: -4%

Results for O=C(CCCNS(=O)(=O)c1cccs1)N1CCN(c2cccc(Cl)c2)CC1 ?
NPC1 prom act: 0%; Rab9 promoter act: 2%; ELG1 DNA repair: 23µM*; SMN2 splice up: -61%; ELG1 genotox: -6%; FLuc counter: -1%

How did COC(=O)N/N=C(\C)c1ccc(-n2ccnc2)cc1 do in these assays?
NPC1 prom act: -4%; Rab9 promoter act: 17%; ELG1 DNA repair: inconclusive; SMN2 splice up: 14%; ELG1 genotox: 5%; FLuc counter: -13%

What do the screens show for `CCOC(=O)C1CCN(C(=O)c2ccc3c(c2)NC(=O)/C(=C\c2cccc(C)c2)S3)CC1`?
NPC1 prom act: -2%; Rab9 promoter act: -13%; ELG1 DNA repair: 15µM*; ELG1 genotox: -4%; FLuc counter: -9%

Results for CC(C)c1cc(-c2nc(-c3ccc(Br)cc3)no2)n[nH]1 ?
FLuc counter: 13µM*

Results for COc1cc(/C=N/NC(=O)c2cnccn2)ccc1O ?
NPC1 prom act: 5%; Rab9 promoter act: 5%; ELG1 DNA repair: 12%; SMN2 splice up: -5%; ELG1 genotox: 0%; FLuc counter: -13%

How did O=C(c1cnccn1)N1CCC2(CCCN(c3ccc(-c4ccccc4)cc3)C2)CC1 do in these assays?
SMN2 splice up: 4µM*
